From patent publication US20100081621, “Crystal structure of the catalytic domain of the viral restriction factor APOBEC3G” (published 2010)

What follows are sequences tested against APOBEC3G R313E/R320D (Homo sapiens, UniProt Q9HC16 Q9HC16:1-384, R313E,R320D) (assay: FP; 5 mM MgCl2, 37 C). Settings: tags: Sf9, pAcG2T; label: internal fluorescein-dT; ssDNA; [15 (fluorescein-dT)].
Description: Apo3G-DNA binding were monitored by changes in steady state fluorescence depolarization (rotational anisotropy). Reaction mixtures (70 μl), containing an F-labeled DNA ([…]) in buffer (50 mM HEPES, pH 7.3, 1 mM DTT and 5 mM MgCl₂) and varying concentration of 0 to 500 nM Apo3G, were incubated at 37° C. The sequence of the ssDNA is: tta gat gag tgt aa(FdT) gtg ata tat gtg tat. Rotational anisotropy was measured as described previously (Chelico et al., 2006). The fraction of DNA bound to protein was determined as described previously (Bertram et al., 2004).

Sequence of APOBEC3G R313E/R320D (Q9HC16 whole entry R313E/R320D, one chain of several): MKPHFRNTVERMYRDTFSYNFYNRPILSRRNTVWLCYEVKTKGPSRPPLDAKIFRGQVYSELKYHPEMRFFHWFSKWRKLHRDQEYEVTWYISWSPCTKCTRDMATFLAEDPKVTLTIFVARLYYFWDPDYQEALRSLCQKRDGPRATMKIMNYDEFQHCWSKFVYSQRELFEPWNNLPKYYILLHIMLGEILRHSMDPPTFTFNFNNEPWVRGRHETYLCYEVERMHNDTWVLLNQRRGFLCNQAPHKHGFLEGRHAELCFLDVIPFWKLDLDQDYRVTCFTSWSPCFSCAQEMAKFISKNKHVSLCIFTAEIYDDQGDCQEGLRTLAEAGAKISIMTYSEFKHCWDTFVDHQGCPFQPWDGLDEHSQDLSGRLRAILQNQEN

Question: For TTAGATGAGTGTAATGTGATATATGTGTAT, which binding signal is on record?
Answer: 77 % of wt
